Reference: PubChem BioAssay AID1259336 (Sattelle Laboratory, UCL Respiratory, Division of Medicine, …, 2017)
Values without a mark were called inactive. Calls of active or inactive are those of the source. Rule as the data show it: active = log2 fold change growth below about -1.8; inactive = the rest.

Experiment: anthelmintic activity against nematode growth – whole organism, log2 fold change (AID 1259336);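 also: growth scored by imaging after five days at 20 °C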
Conditions: C. elegans growth, anthelmintic screen; stronger effect = lower value

Row | Structure (SMILES) | log2 fold change growth
1 | CCc1nn(C)c(C(=O)NCc2ccc(Oc3ccc(C)cc3)cc2)c1Cl | -10.9 (active)
2 | O=C1O[C@@H](CO)CN1c1cc(F)c(C2=CCN(Cc3ccccc3)CC2)c(F)c1 | 0.141
3 | O=C1O[C@@H](COc2ccon2)CN1c1cc(F)c(C2=CCN(Cc3ccccc3)CC2)c(F)c1 | 0.114
4 | Cc1cccc(C(=O)Nc2ccnc(N(C)C3CCN(CC(C)C)CC3)c2)c1 | 0.418
5 | Cc1nn(Cc2ccccc2)c(Cl)c1C(=O)NC1CCCCCC1 | 0.0333
6 | Nc1c2c(nc3sc4c(c13)CCCC4)CCCC2 | -0.177
7 | Cc1nn(C)c(C)c1NS(=O)(=O)c1c(Cl)cc(-c2ccnc(N3CCNCC3)c2)cc1Cl | -0.0922
8 | CO/N=C(/C(=O)OC)c1ccccc1CO/N=C(/C)c1cccc(C(F)(F)F)c1 | -0.187
9 | CO[C@@H]1CN(c2ccc(C#CC3(O)CN4CCC3CC4)c(Cc3ccccc3)n2)C[C@H]1O (some centres undefined) | -0.086
10 | CC1(C)OB(O)c2ccc(C3=NO[C@](c4cc(Cl)c(F)c(Cl)c4)(C(F)(F)F)C3)cc21 | -2.88
11 | Cc1cc(C2=NO[C@](c3cc(Cl)c(F)c(Cl)c3)(C(F)(F)F)C2)ccc1C(=O)NCc1ccc2c(c1)C(C)(C)OB2O | -0.268
12 | CC(C)(C)C(O)C(Oc1ccc(-c2ccccc2)cc1)n1cncn1 (centres undefined) | -0.263
13 | CO/C=C(\C(=O)OC)c1ccccc1Oc1cc(Oc2ccccc2C#N)ncn1 | -0.352
14 | CC1COC(Cn2cncn2)(c2ccc(Oc3ccc(Cl)cc3)cc2Cl)O1 (centres undefined) | -0.72
